For 39 molecules, growth inhibition results are on record in PubChem BioAssay (NCI).

Assay [1] can be described thus: NCI Yeast Anticancer Drug Screen. Data for the rad50 strain (AID 155).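 Further: 0% = growth of vehicle-only cultures of the same strain.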 The following applies: S. cerevisiae rad50 strain growth inhibition; at 50.0 µM; stronger effect = higher value. An outline of the steps: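 Inhibition values express reduced yeast growth in compound-treated cultures relative to vehicle-treated controls.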
Assay [2] can be described thus: NCI Yeast Anticancer Drug Screen. Data for the mec2-1 strain (AID 157). The following applies: S. cerevisiae mec2-1 strain, at 50.0 µM, stronger effect = higher value. An outline of the steps:
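Using mec2-1 yeast: add compound, measure growth, express inhibition versus vehicle-treated cultures.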

Assay [3] can be described thus: NCI Yeast Anticancer Drug Screen. Data for the sgs1 mgt1 strain (AID 161).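 Further: 0% = growth of cultures given vehicle only.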 The following applies: S. cerevisiae sgs1 mgt1 strain, at 50.0 µM, stronger effect = higher value. In a few lines:
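Growth of a repair-deficient yeast mutant was monitored after compound treatment and expressed as inhibition relative to vehicle-treated cultures.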

Assay [4] can be described thus: NCI Yeast Anticancer Drug Screen. Data for the cln2 rad14 strain (AID 165).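 Further: 0% = growth equal to vehicle treated cultures.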 The following applies: S. cerevisiae cln2 rad14 strain, at 50.0 µM, stronger effect = higher value. An outline of the steps: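 Yeast strain cln2 rad14, bearing defects in cell cycle control and DNA repair, serves as the test system; values reflect growth inhibition compared with vehicle.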
Assay [5] can be described thus: NCI Yeast Anticancer Drug Screen. Data for the bub3 strain (AID 167). The following applies: S. cerevisiae bub3 mutant strain, at 50.0 µM, stronger effect = higher value. In a few lines:
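Steps: expose the mutant yeast strain to compound; grow alongside vehicle-treated cultures; measure growth; express inhibition against the vehicle cultures.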

Assay [6] can be described thus: NCI Yeast Anticancer Drug Screen. Data for the mlh1 rad18 strain (AID 175). The following applies: S. cerevisiae mlh1 rad18 strain growth inhibition; at 50.0 µM; stronger effect = higher value. In a few lines:
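Steps: expose repair-defective yeast to compound; measure growth; express inhibition against vehicle-treated controls.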

Structures are written as SMILES. This is part of a sample that, as a whole, favours compounds with a hit. Of some 79,000 tested, about 15% had one in any assay. Unmarked numbers belong to inactive results. Active and inactive are the calls of the source. No stated cut-off is given here; in the data, active means growth inhibition above about 70%; inactive means the rest.

For the molecule `Nc1nc(-c2ccccc2)cc(-c2cc(-c3ccccc3)nc(N)n2)n1`, the growth inhibition in assay [1] was 12.8%; in assay [2], -8.35%; in assay [3], -18.9%; in assay [4], -1.5%; in assay [5] it was -5.95%; in assay [6], 10.3%.
With `Cc1ccc(S(=O)(=O)N2N=C(c3ccccc3)CC2c2ccccc2)cc1` (centres undefined), the growth inhibition in assay [1] is 83.1% (active); in assay [2] it was 87.1% (active); in assay [3], 88.4% (active); in assay [4], 81% (active); in assay [5], 82% (active); in assay [6], 91% (active).
Take `C/C=C/C(=O)NN`: the growth inhibition in assay [1] was 13.3%; in assay [2], 7.85%; in assay [3] it was -4.65%; in assay [4] it was -21.2%; in assay [5], -2.9%; in assay [6], 25.8%.
With `CC(C)CC(NC(=O)C(COC(C)(C)C)NC(=O)C(CSC(c1ccccc1)(c1ccccc1)c1ccccc1)NC(=O)OC(C)(C)C)C(=O)OC(C)(C)C` (centres undefined), the growth inhibition in assay [1] was -16.1%; in assay [2], 11.9%; in assay [3] it was -1.75%; in assay [4], -16.6%; in assay [5] it was -13.9%; in assay [6], 8.05%.
Consider `CCC(C)C/C(C)=N\NC(N)=O` (centres undefined), for which the growth inhibition is 1.75% in assay [1]; 0.1% in assay [2]; 3.1% in assay [3]; 9.2% in assay [4]; -4.75% in assay [5]; 6.25% in assay [6].
As to `CCN1C(=O)/C(=C/c2cc([N+](=O)[O-])ccc2OCC(=O)O)SC1=S`, the growth inhibition is -1.85% in assay [1]; -11.3% in assay [2]; 3.5% in assay [3]; -42.8% in assay [4]; 2.55% in assay [5]; 1.4% in assay [6].
`O=C1CC2(CCCC2)C(=O)N1c1ccc(O)c(CN2CCCCC2)c1`: the growth inhibition is 7.6% in assay [1]; -4.3% in assay [2]; -19.6% in assay [3]; 14.7% in assay [4]; 6.35% in assay [5]; 4.95% in assay [6].
In the case of `CCCCCCCCCCCCCCOc1ccc2ccccc2c1`, the growth inhibition in assay [1] was 21.5%; in assay [2] it was 6.7%; in assay [3], 6.5%; in assay [4], -10.4%; in assay [5] it was -6.05%; in assay [6], -4%.
Take `N#Cc1cc2c3ccccc3ncc2c2ccccc12`: the growth inhibition is 0.95% in assay [1]; 16.4% in assay [2]; -3% in assay [3]; -1.1% in assay [4]; -1.7% in assay [5]; -6% in assay [6].
As for `COc1cc2c(cc1OC)C1c3ccccc3CCCN1CC2` (centres undefined), the growth inhibition in assay [1] is -40.4%; in assay [2], -4.5%; in assay [3], -57.5%; in assay [4] it was 0.55%; in assay [5], -23.6%; in assay [6], -27%.
Turning to `CCCCCCNC(CC(N)=O)C(=O)O` (centres undefined), the growth inhibition in assay [1] is -13.2%; in assay [2] it was 3.85%; in assay [3], 11.3%; in assay [4] it was 2.45%; in assay [5], -12.8%; in assay [6], -26.2%.
As for `COc1ccc(NC(=O)C(F)(F)F)cc1`, the growth inhibition was 9.3% in assay [1]; 3.85% in assay [2]; 10.4% in assay [3]; -2.2% in assay [4]; 0.55% in assay [5]; 1.75% in assay [6].
For the molecule `N#CC(C#N)=C(N)/C(C#N)=C/c1ccc(O)c(O)c1`, the growth inhibition is -14.2% in assay [1]; -4.9% in assay [2]; -5.25% in assay [3]; 3.7% in assay [4]; 2.4% in assay [5]; 6.85% in assay [6].
On to `CN(C)C(=N/O)/C(=N\O)N(C)C`, for which the growth inhibition in assay [1] is -5.05%; in assay [2], -25%; in assay [3] it was -23.1%; in assay [4], -6.35%; in assay [5], -23.8%; in assay [6], -0.2%.
Take `CC1=C[P+](c2ccccc2)(c2ccccc2)c2ccccc2O1`: the growth inhibition is 58% in assay [1]; 57.6% in assay [2]; 66.8% in assay [3]; 34.6% in assay [4]; 72.3% (active) in assay [5]; 63.1% in assay [6].
On to `N#C/C(=N/Nc1ccccc1)c1ccccc1`, for which the growth inhibition in assay [1] is 6.5%; in assay [2] it was 9.1%; in assay [3], -12.1%; in assay [4] it was -11.2%; in assay [5], 1.85%; in assay [6], -7.95%.
With `Nc1ncc[nH]c1=O`, the growth inhibition in assay [1] was -16.1%; in assay [2] it was -4.1%; in assay [3], 1.25%; in assay [4], -4.1%; in assay [5], 2.9%; in assay [6], -20.2%.
Take `OC(c1nc2ccccc2s1)(C(F)(F)F)C(F)(F)F`: the growth inhibition was -14.2% in assay [1]; -20.1% in assay [2]; -9.5% in assay [3]; 18.4% in assay [4]; -13% in assay [5]; 38.4% in assay [6].
Turning to `CNC(=O)OCc1c(COC(=O)NC)c(-c2ccc(C(C)(C)C)cc2)n(C)c1C`, the growth inhibition in assay [1] is 3.45%; in assay [2], 12.9%; in assay [3], 5.5%; in assay [4] it was -2.75%; in assay [5], 15.8%; in assay [6], 22.1%.
In the case of `CCOc1nc(C(=O)O)cc2ccsc12`, the growth inhibition in assay [1] is 1.15%; in assay [2], -6.2%; in assay [3] it was 5.5%; in assay [4], -48.1%; in assay [5], -43.4%; in assay [6], 0%.
Take `CCNc1ccc(Cl)cc1[N+](=O)[O-]`: the growth inhibition in assay [1] is -28.8%; in assay [2], -66.2%; in assay [3], 11.9%; in assay [4], -6.95%; in assay [5], -33.4%; in assay [6] it was -26.6%.
As to `CC1(C)C2=CCCC(=O)[C@@]2(C)CC[C@@H]1O`, the growth inhibition in assay [1] was -4.15%; in assay [2] it was 4.65%; in assay [3], -4.9%; in assay [4], -26.1%; in assay [5], 1.55%; in assay [6] it was 3.35%.
With `CSc1ncc(CO)c(Nc2ccccc2Cl)n1`, the growth inhibition in assay [1] was 2.8%; in assay [2], 14.4%; in assay [3] it was -19.4%; in assay [4], -14%; in assay [5], 12.3%; in assay [6], 1.55%.
For the molecule `CC(=O)NNc1nc(C)c(C(/C=C/c2ccc([N+](=O)[O-])cc2)=N/N)s1`, the growth inhibition in assay [1] was 22.4%; in assay [2] it was 9.2%; in assay [3], 3.85%; in assay [4], 17.4%; in assay [5], -0.4%; in assay [6], -12.4%.
For the molecule `C/C(C(=O)O)=C1\N=C(N)NC1=O`, the growth inhibition in assay [1] was -3.25%; in assay [2], -2.9%; in assay [3], -5.5%; in assay [4], -36.9%; in assay [5], -17.9%; in assay [6], -14.4%.
In the case of `O=[N+]([O-])c1ccc(-c2nnn(Cc3ccco3)c2N2CCCCC2)cc1`, the growth inhibition in assay [1] was 69.6%; in assay [2], 70.7% (active); in assay [3], 91.2% (active); in assay [4], 84.2% (active); in assay [5], 95.7% (active); in assay [6] it was 81.3% (active).
Turning to `CN(C)S(=O)(=O)c1ccc(N)c([N+](=O)[O-])c1`, the growth inhibition in assay [1] was -0.2%; in assay [2], 10.7%; in assay [3] it was -7.75%; in assay [4], -5.05%; in assay [5], 7.55%; in assay [6], 14.3%.
In the case of `CCOC(=O)C(=O)C(C(=O)OCC)C(C)C(=O)OCC` (centres undefined), the growth inhibition in assay [1] is 1.9%; in assay [2], -8.3%; in assay [3] it was 8.2%; in assay [4], -41.1%; in assay [5] it was 6.65%; in assay [6] it was -11.2%.
With `C1CCCCC/C2=C(\CCCC1)CSCCCS2`, the growth inhibition in assay [1] is -25.8%; in assay [2] it was -19.9%; in assay [3], -16.1%; in assay [4] it was -14.6%; in assay [5] it was 0.55%; in assay [6], -36.5%.
Regarding `Cc1ccc(C(=N)c2ccccc2Cc2ccccc2)cc1`, the growth inhibition in assay [1] was -14.4%; in assay [2] it was -10.7%; in assay [3], -12.8%; in assay [4] it was 2.75%; in assay [5], 3.9%; in assay [6], -20.3%.
As for `CCCCCCCCCCCCCCOc1ccc(Sc2ccc([N+](=O)[O-])cc2)cc1`, the growth inhibition in assay [1] was 40.8%; in assay [2], -0.1%; in assay [3], 46%; in assay [4], -5%; in assay [5], 5.8%; in assay [6], 26.8%.
For `O=C(O)CCSCc1ccc(I)cc1`, the growth inhibition in assay [1] was 35.1%; in assay [2], 35.5%; in assay [3], 54%; in assay [4] it was 34.2%; in assay [5], 47.6%; in assay [6], 37.3%.
As to `Cc1ccc(S(=O)(=O)OC2CCC3(C)C(=CCC4C3CCC3(C)C(C(C)CCCC(C)C)CCC43)C2)cc1` (centres undefined), the growth inhibition in assay [1] is 51.8%; in assay [2], 26.8%; in assay [3], 49.8%; in assay [4], 10.8%; in assay [5], 2.5%; in assay [6] it was 37.5%.
For the molecule `COc1ccc(C=C2C(=O)OC(C)(C)OC2=O)cc1OC`, the growth inhibition was -6.7% in assay [1]; -8.85% in assay [2]; -8.5% in assay [3]; 30% in assay [4]; -23.8% in assay [5]; -4.85% in assay [6].
As for `CCC(=O)Oc1ccc(C(=O)O)cc1`, the growth inhibition in assay [1] is 6.2%; in assay [2], -10%; in assay [3], -12.1%; in assay [4], -39.5%; in assay [5], -26.5%; in assay [6] it was 1.45%.
Take `Cc1cc2c(=O)c(C(=O)O)c[nH]c2cc1-n1cccc1`: the growth inhibition in assay [1] was 41.8%; in assay [2], 23.6%; in assay [3] it was 45%; in assay [4] it was 15.7%; in assay [5], 36.3%; in assay [6], 33.2%.
With `CCCCCCC(C)(O)C(C)O` (centres undefined), the growth inhibition was 27.8% in assay [1]; 8.5% in assay [2]; 24.2% in assay [3]; 14.9% in assay [4]; 12.2% in assay [5]; 9.2% in assay [6].
On to `Cc1ccc(NCC(O)CN2CCOCC2)cc1` (centres undefined), for which the growth inhibition was 34.2% in assay [1]; 14.3% in assay [2]; 27.2% in assay [3]; -8.05% in assay [4]; 6.5% in assay [5]; 36.2% in assay [6].
As for `CC(C)(CNC(=O)C12CC3CC(CC(C3)C1)C2)NC(=O)C12CC3CC(CC(C3)C1)C2`, the growth inhibition in assay [1] is 15.9%; in assay [2] it was 12.5%; in assay [3], 14.1%; in assay [4] it was 11.1%; in assay [5] it was 0.85%; in assay [6], 27.8%.
